Autofluor 339 = intrinsic fluorescence of library compounds, ex339/em460 – biochemical, MLSMR library, data from DPM-DC assay, artefact control, profiling panel; compound autofluorescence, ex339/em460 nm, NADH buffer; hits give high values; 1 = no-compound wells, NADH background; fluorescence fold increase at 10 µM; 65,000 compounds, 5.5% hits; AID 709;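 active = at 10 µM, mean starting fluorescence two-fold or more over control wells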;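 note: signal is the first read of a kinetic run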
Spn DPM-DC inh = blocks S. pneumoniae diphosphomevalonate decarboxylase | 65,000 compounds, 0.49% hits | purified DPM-DC, PK/LDH coupled NADH fluorescence | calls only at 10 µM;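 active = the 320 compounds with the highest percent inhibition in the single-dose primary screen, excluding strongly autofluorescent ones, cut at about 32% in these data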;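 note: kinetic rate of NADH fluorescence loss reporting ADP formed by the decarboxylase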
PMK inhibit = blocks S. pneumoniae phosphomevalonate kinase | AID 539 | purified PMK, PK/LDH-coupled NADH absorbance 340 nm | 65,000 compounds, 0.49% hits | inhibition, % at 10 µM;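 active = top-ranked compounds by inhibition in the single 10 µM screen, taking a fixed number of the strongest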;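 note: 0% = full reaction with DMSO carrier and 100% = background rate without enzyme reaction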
MK inhibit = inhibitors of Streptococcus pneumoniae mevalonate kinase; inhibition, % at 10 µM; purified MK, PK/LDH-coupled NADH absorbance 340 nm; AID 555; 65,000 compounds, 0.48% hits;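 active = ranked among the strongest by inhibition in the single 10 µM screen, a fixed top-ranked set picked for dose follow-up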
NADH enzymes = inhibition of NAD/NADH coupling enzymes, library profiling; coupled PK/LDH NADH assays, four targets; IC50, µM (top dose mostly 10 µM), inactives show at the top dose inhibition; 65,000 compounds, 0.02% hits;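 active = single-dose screening hits from any of four coupled enzyme assays that gave an IC50 when retested across doses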;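 note: the DPM-DC format reads NADH fluorescence rather than 340 nm absorbance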
Abs 340nm = compounds absorbing at 340 nm; compound absorbance at 340 nm, fold over control; AID 708; 65,000 tested, under 10 active; fold change at 10 µM;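 active = at 10 µM dose, initial 340 nm absorbance at least 2 fold that of control wells; inactive = change under 2 fold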;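 note: initial absorbance extrapolated from kinetic A340 decline of NADH oxidation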
Numbers without * were called inactive. This is a sample that favours compounds with a hit; in the whole collection about 6.8% have one here.

`Cc1ccc(CN2CCN(C(=O)C3CCC3)CC2)cc1` gave Autofluor 339 1.02, Spn DPM-DC inh inactive, PMK inhibit active, MK inhibit 8.0, NADH enzymes 6.0% and Abs 340nm 1.01.
Screening Cc1cc(=O)oc2ccc(OCC(=O)N3CCC(C)CC3)cc12 returned Autofluor 339 1.75, Spn DPM-DC inh active, PMK inhibit 6.0, MK inhibit 7.0, NADH enzymes 7.0% and Abs 340nm 1.
Screening Cc1cccc(C(=O)Nc2ccccc2C(=O)OCc2c(C)noc2C)c1 returned Autofluor 339 1.27, Spn DPM-DC inh inactive, PMK inhibit 20.0, MK inhibit 42.0*, NADH enzymes 21.0% and Abs 340nm 1.03.
Screening CCOC(=O)c1sc(N)c(C#N)c1COC(=O)CNC(=O)c1ccccc1 returned Autofluor 339 1.19, Spn DPM-DC inh inactive, PMK inhibit 18.0, MK inhibit 3.0, NADH enzymes 7.0% and Abs 340nm 1.06.
`COc1ccc2[nH]c(=O)c(CN(CCN(C)C)C(=O)NCc3ccccc3)cc2c1` gave Autofluor 339 3.76*, Spn DPM-DC inh inactive, PMK inhibit 14.0, MK inhibit 8.0, NADH enzymes 14.0% and Abs 340nm 1.04.
Cn1c(-c2ccccc2)c(CCO)c2ccccc21 was read as Autofluor 339 1.37, Spn DPM-DC inh inactive, PMK inhibit 0.0, MK inhibit 0.0, NADH enzymes 2.0% and Abs 340nm 0.99.
`CC1(C)CC(=O)C2=C(C1)NC(=O)CC2c1cccc(F)c1` (configuration not stated) gave Autofluor 339 1.17, Spn DPM-DC inh inactive, PMK inhibit 12.0, MK inhibit 0.0, NADH enzymes 4.0% and Abs 340nm 0.99.
Cn1c(C(=O)N2CCc3ccccc32)cc2c(=O)n3ccccc3nc21 was read as Autofluor 339 1.88, Spn DPM-DC inh inactive, PMK inhibit 0.0, MK inhibit 0.0, NADH enzymes 0.0% and Abs 340nm 1.07.
For CCOC(=O)Cc1c(C)nc2c(-c3cccc(Br)c3)c[nH]n2c1=O the results were Autofluor 339 2.17*, PMK inhibit 4.0, MK inhibit 1.0, NADH enzymes 3.0% and Abs 340nm 1.13.
For Cc1ccc(C)c2[nH]c(=O)c(CN(CC3CCCO3)C(=O)NC3CCCCC3)cc12 (configuration not stated) the results were Autofluor 339 1.57, Spn DPM-DC inh inactive, PMK inhibit 7.0, MK inhibit 5.0, NADH enzymes 4.0% and Abs 340nm 1.04.
`CCN(CC)c1ccc(-n2cc3c(=O)n(C)c(=O)n(C)c3c2)cc1` gave Autofluor 339 3.69*, PMK inhibit 13.0, MK inhibit 0.0, NADH enzymes 7.0% and Abs 340nm 1.05.
`COc1ccccc1NC(=O)CN(C)S(=O)(=O)c1ccc(F)cc1` gave Autofluor 339 1.09, Spn DPM-DC inh inactive, PMK inhibit 0.0, MK inhibit 7.0, NADH enzymes 2.0% and Abs 340nm 1.06.
`COc1ccc(CCn2c(N)c(C(=O)NCc3ccco3)c3nc4ccccc4nc32)cc1OC` gave Autofluor 339 3.65*, PMK inhibit 3.0, MK inhibit 10.0, NADH enzymes 7.0% and Abs 340nm 1.01.
`CCc1nc(NC2CCCCC2)c(C#N)c2c1COC(C)(C)C2` gave Autofluor 339 1.84, Spn DPM-DC inh inactive, PMK inhibit 7.0, MK inhibit 4.0, NADH enzymes 4.0% and Abs 340nm 1.03.
For O=C1CN(C(=O)COc2ccccc2)CCN1 the results were Autofluor 339 1.12, Spn DPM-DC inh inactive, PMK inhibit 12.0, MK inhibit 6.0, NADH enzymes 6.0% and Abs 340nm 1.05.
Screening COc1ccc(CNc2oc(-c3cccc4ccccc34)nc2C#N)cc1 returned Autofluor 339 3.02*, PMK inhibit 4.0, MK inhibit 0.0, NADH enzymes 1.0% and Abs 340nm 1.04.
COc1ccccc1C1NC(=O)NC(C)=C1C(=O)OC1CCCCC1 (configuration not stated) was read as Autofluor 339 1.08, Spn DPM-DC inh inactive, PMK inhibit 15.0, MK inhibit 5.0, NADH enzymes 7.0% and Abs 340nm 1.03.
For CCOC(=O)c1ccc(Nc2cc(C)nc(N3CCOCC3)n2)cc1 the results were Autofluor 339 2.96*, Spn DPM-DC inh inactive, PMK inhibit 5.0, MK inhibit 7.0, NADH enzymes 9.0% and Abs 340nm 1.11.
N#Cc1nc(Cc2cccc3ccccc23)oc1NCc1ccc(F)cc1 was read as Autofluor 339 1.09, Spn DPM-DC inh inactive, PMK inhibit 1.0, MK inhibit 9.0, NADH enzymes 3.0% and Abs 340nm 1.01.
For CCN1C2=C(C(=O)CCC2)C(c2ccc(O)c(Br)c2)C2=C1CCCC2=O the results were Autofluor 339 2.07*, PMK inhibit 4.0, MK inhibit 6.0, NADH enzymes 5.0% and Abs 340nm 1.05.
For O=c1oc(-c2cccs2)nc2c1cnn2-c1ccccc1 the results were Autofluor 339 2.18*, PMK inhibit 4.0, MK inhibit 4.0, NADH enzymes 4.0% and Abs 340nm 1.07.
`O=c1cc(O)c2c(=O)[nH]c(=O)n(-c3ccccc3)c2[nH]1` gave Autofluor 339 1.12, Spn DPM-DC inh inactive, PMK inhibit 25.0*, MK inhibit 4.0, NADH enzymes 10.0% and Abs 340nm 1.
Screening CC(C)Sc1nc(NCc2ccco2)c2c3c(sc2n1)COC(C)(C)C3 returned Autofluor 339 2.03*, PMK inhibit 0.0, MK inhibit 5.0, NADH enzymes 3.0% and Abs 340nm 1.06.
`O=C(Cc1cc(=O)oc2cc(O)ccc12)NCC1CCC(C(=O)O)CC1` (configuration not stated) gave Autofluor 339 3.9*, PMK inhibit 0.0, MK inhibit 8.0, NADH enzymes 4.0% and Abs 340nm 1.1.
`COc1ccc2nc3c(cc2c1)c(NC(=O)c1cccs1)nn3CC(C)C` gave Autofluor 339 3.67*, PMK inhibit 12.0, MK inhibit 9.0, NADH enzymes 11.0% and Abs 340nm 1.
Screening Cc1cccc(Cn2c(SCC(=O)Nc3ccccc3)nc3c2c(=O)[nH]c(=O)n3C)c1 returned Autofluor 339 1.18, Spn DPM-DC inh inactive, PMK inhibit 2.0, MK inhibit 0.0, NADH enzymes 2.0% and Abs 340nm 0.98.
`O=C(Nc1ccccc1F)N(CCCN1CCOCC1)Cc1cc2cc3c(cc2[nH]c1=O)OCCO3` gave Autofluor 339 3.77*, Spn DPM-DC inh inactive, PMK inhibit 3.0, MK inhibit 15.0, NADH enzymes 10.0% and Abs 340nm 1.04.
`CN1C(=S)SC(/[N+]([O-])=C\c2ccco2)C1(C)C` (configuration not stated) gave Autofluor 339 1.08, Spn DPM-DC inh inactive, PMK inhibit 9.0, MK inhibit 6.0, NADH enzymes 5.0% and Abs 340nm 1.14.
